We go through 4 compounds from PubChem BioAssay.

Results filed as inconclusive are left out. Calls of active or inactive are those of the source.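 Rule for the calls, unless noted: active = percent response above a set limit, the screen-wide mean plus 3 SD (cut at about 130% in these data); inactive = the rest.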

A short description of test [1]: rapamycin-like changes in RPL19A-GFP expression – cell-based, S. cerevisiae, multiplex flow cytometry, primary screen (AID 1862; in the data active = percent of DMSO control GFP below about 86%;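 note: lower values mimic rapamycin by blocking the RPL19A rise seen in DMSO cells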). To be noted: S. cerevisiae RPL19A-GFP strain, flow cytometry fluorescence, 3 h; at 10 µM; stronger effect = lower value. On the technique in general: In flow cytometry, cells or beads pass a laser one at a time.
A short description of test [2]: TOR pathway GLN3 branch reporter MEP2-GFP changes – S. cerevisiae, multiplex flow cytometry, primary screen (AID 1867;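 active = GFP response, as percent of the DMSO control, above the screen-wide mean plus 3 SD, about 139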;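 note: median GFP channel fluorescence of barcode-gated MEP2-GFP cells measured by flow cytometry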). To be noted: S. cerevisiae MEP2-GFP strain, 3 h, at 10 µM, stronger effect = higher value, 100% means same as DMSO wells.
Test [3] can be described thus: TOR pathway RTG branch CIT2 reporter changes – S. cerevisiae, GFP fusion, multiplex flow cytometry, primary screen (AID 1870).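 Note: barcoded CIT2-GFP strain pooled with four other GFP strains with rapamycin as positive control; median GFP fluorescence per well over plate mean of DMSO wells so 100% = DMSO.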 The following applies: S. cerevisiae CIT2-GFP expression, 3 h, at 10 µM, stronger effect = higher value.
A short description of test [4]: TOR pathway LAP4-GFP level changes – S. cerevisiae, multiplex flow cytometry, primary screen (AID 1873;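 active = GFP signal, as percent of the solvent control, above the screen mean plus 3 SD, about 149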). To be noted: S. cerevisiae LAP4-GFP expression, 3 h, at 10 µM, stronger effect = higher value.
Test [5] is described as follows: yeast AGP1-GFP level changes, GLN3 branch – cell-based, multiplex flow cytometry, S. cerevisiae, primary screen (AID 1887;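 active = GFP signal above the screen-wide mean plus 3 SD, that is over about 124.5% of the solvent control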;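 note: AGP1-GFP fusion strain of S. cerevisiae within a five-strain barcoded multiplex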). The following applies: 3 h, at 10 µM, stronger effect = higher value.
Test [6] is described as follows: reduced mouse 2C T cell binding to pMHC/ICAM-1 vesicles – MLPCN validation set, flow cytometry, LFA-1/ICAM-1 modulator project, pilot screen (AID 2523;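 active = response below a set limit, under 55% cells CD8-positive and vesicle-bound, and CD8 cells' 90th-percentile brightness under 279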;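 for vesicle binding response: mean PE anti-B7-1 fluorescence of CD8+ cells relative to row control; 100% = QL9-loaded vesicles with DMSO vehicle in the same plate row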). To be noted: 2C mouse CD8+ T cells, at 7 µM, stronger effect = lower value; double positive events: measured here: CD8+/vesicle+ event percentage.
Test [7] has as its target Integrin beta-1 (Homo sapiens) + Integrin alpha-4 (Homo sapiens) (UniProt P13612+P05556). Nature of the test: alpha4beta1 integrin LIBS antibody binding reduction – U937 cells, HUTS-21 mAb, flow cytometry, validation set, VLA-4 allosteric modulator project, pilot screen (AID 2674;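 active = inhibition above 50%, about 3 SD of the validation set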;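 note: antibody binding induced by the VLA-4 ligand LDV present at three times its Kd; 0% = LDV ligand with antibody and no compound and 100% = antibody without LDV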). The following applies: HUTS-21 LIBS mAb binding, at 6.7 µM, stronger effect = higher value, binding induced by LDV ligand.

Test [8] is described as follows: calorie-restriction mimetic ROS inhibitors, yeast – validation compound set, pilot screen (AID 2706;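 active = superoxide response below 65% of plate, a cut near 3 SD across the whole screen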;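 note: yeast exposed to compound for one week at 30 degrees C before staining; 100% = mean of all compound wells on the same plate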). To be noted: S. cerevisiae aging, superoxide DHE fluorescence; at 10 µM; stronger effect = lower value.
Test [9] addresses Beta-adrenergic receptor kinase 1 (Homo sapiens) (UniProt P25098). Nature of the test: GRK2 binders displacing RNA aptamer, biochemical, validation, human GRK2, bead flow cytometry (AID 488806;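 active = aptamer binding inhibition above 30%, about 3 SD of noise from non-fluorescent compounds; inactive = inhibition at or below 30%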). The following applies: bead-bound GRK2, FAM-aptamer displacement, at 10 µM, stronger effect = higher value.
The target in test [10] is Beta-2 adrenergic receptor (Homo sapiens) (UniProt P07550). Nature of the test: agonist-induced loss of surface beta2AR – cell-based, FAP fluorogen, flow cytometry, validation set, pilot screen (AID 504459;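 active = percent response above 42, roughly 3 SD of non-fluorescent test compounds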;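 note: agonist-driven loss of surface beta2AR via internalization measured by FAP dye flow cytometry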). To be noted: Am2.2-beta2AR cells, at 10 µM, stronger effect = higher value.
Chain of Beta-2 adrenergic receptor (Homo sapiens) (P07550 whole entry, looked up): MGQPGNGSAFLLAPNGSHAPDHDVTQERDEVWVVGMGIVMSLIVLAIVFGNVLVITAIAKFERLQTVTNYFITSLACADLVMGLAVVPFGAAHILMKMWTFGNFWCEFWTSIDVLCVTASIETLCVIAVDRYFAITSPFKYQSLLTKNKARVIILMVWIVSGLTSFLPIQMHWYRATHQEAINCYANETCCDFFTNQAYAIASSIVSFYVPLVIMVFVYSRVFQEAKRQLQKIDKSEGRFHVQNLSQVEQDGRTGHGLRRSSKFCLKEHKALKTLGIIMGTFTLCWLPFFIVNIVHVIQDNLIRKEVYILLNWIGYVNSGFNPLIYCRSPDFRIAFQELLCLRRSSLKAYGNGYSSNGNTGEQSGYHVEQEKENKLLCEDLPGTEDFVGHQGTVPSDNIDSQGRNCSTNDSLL
For test [11], the target named is AP-2 complex subunit beta (Homo sapiens) (UniProt P63010). Nature of the test: beta-arrestin/AP2 interaction blockers – biochemical, validation set, GST-AP2 beads, flow cytometry, pilot screen (AID 504541;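 active = inhibition above 54%, about 3 SD of non-fluorescent compounds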;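 note: AP2 carries R879A mutation and is captured from E. coli lysate; bead-bound FITC arrestin peptide fluorescence measuring arrestin peptide binding to AP2; 0% = DMSO wells and 100% = excess unlabeled arrestin peptide control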). To be noted: FITC arrestin peptide, at 10 µM, stronger effect = higher value, AP2 beta2 appendage fragment, R879A mutant.
Chain of AP-2 complex subunit beta (Homo sapiens) (P63010 whole entry, looked up, the tested form may be a part, one chain of several): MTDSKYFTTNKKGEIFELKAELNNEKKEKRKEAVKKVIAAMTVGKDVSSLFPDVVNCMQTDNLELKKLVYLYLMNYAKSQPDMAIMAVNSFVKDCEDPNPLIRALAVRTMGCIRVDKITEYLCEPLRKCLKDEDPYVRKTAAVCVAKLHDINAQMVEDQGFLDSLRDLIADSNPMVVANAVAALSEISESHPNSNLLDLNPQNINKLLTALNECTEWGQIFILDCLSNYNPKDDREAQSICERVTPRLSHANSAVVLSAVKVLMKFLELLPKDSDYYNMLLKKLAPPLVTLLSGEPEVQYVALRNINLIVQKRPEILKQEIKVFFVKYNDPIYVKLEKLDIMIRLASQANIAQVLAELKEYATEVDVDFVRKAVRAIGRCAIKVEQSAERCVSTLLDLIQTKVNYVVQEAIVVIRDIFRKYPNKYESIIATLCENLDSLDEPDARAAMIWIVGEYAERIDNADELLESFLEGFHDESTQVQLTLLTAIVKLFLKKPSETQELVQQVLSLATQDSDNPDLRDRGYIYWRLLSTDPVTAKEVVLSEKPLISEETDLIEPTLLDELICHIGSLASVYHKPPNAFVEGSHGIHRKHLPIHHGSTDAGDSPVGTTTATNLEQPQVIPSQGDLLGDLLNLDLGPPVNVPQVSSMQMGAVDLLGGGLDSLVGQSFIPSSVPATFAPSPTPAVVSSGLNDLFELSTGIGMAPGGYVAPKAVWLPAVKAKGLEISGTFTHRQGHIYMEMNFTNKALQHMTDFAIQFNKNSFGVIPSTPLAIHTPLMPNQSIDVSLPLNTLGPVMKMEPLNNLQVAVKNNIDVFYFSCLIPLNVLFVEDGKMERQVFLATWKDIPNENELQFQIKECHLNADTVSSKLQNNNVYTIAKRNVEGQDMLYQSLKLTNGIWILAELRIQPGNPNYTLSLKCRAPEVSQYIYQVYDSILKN
Test [12] in a line: cytosolic pH regulators acting via V-ATPase – S. cerevisiae, pHLuorin, HTS validation (AID 504600; in the data active = response above about 15%;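 note: plate controls were DMSO for no effect and reference compound for full effect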). The following applies: V-ATPase proton transport, at 10 µM, stronger effect = higher value.
Test [13] concerns anti-desmoglein-3 scFv antibody binding to human DSG3. Nature of the test: blockers of pathogenic pemphigus antibody–desmoglein-3 binding – biochemical, validation compound set, bead-based, flow cytometry, pilot screen (AID 588368;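 active = binding below the plate cutoff, the plate median minus 3 SD, with a reading above zero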;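 note: signal is the median channel fluorescence of bead-bound GFP antibody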). To be noted: Protein G beads, DSG3-Fc, scFv-GFP binding, at 10 µM, stronger effect = lower value.
Test [14] in a line: Nile Red efflux blockade in pump-expressing yeast – validation compound set, multiplex, phenotypic, pilot screen (AID 588506;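 active = efflux inhibition above 0.42, the validation set average plus 4 SD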;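 note: Nile Red retained in cells so higher fluorescence means more efflux inhibition; 0 = negative control wells and 1 = enniatin B 25 µM full block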). To be noted: S. cerevisiae pump-expressing triplex, Nile Red efflux flow cytometry; at 10 µM; stronger effect = higher value; the pumps come from Candida albicans.
Test [15] concerns the target ATP-binding cassette sub-family B member 6 (Homo sapiens) (UniProt Q9NP58). Nature of the test: blockers of ABCB6-driven porphyrin uptake – K562-ABCB6 cells, flow cytometry, validation set, pilot screen (AID 588550;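 active = inhibition above the screen-wide mean plus 3 SD, about 51%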;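 note: 0% = DMSO wells and 100% = benzethonium chloride 70 µM positive control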). To be noted: K562-ABCB6 porphyrin accumulation, 1 h, at 10 µM, stronger effect = higher value.
A short description of test [16]: AML differentiation inducers, ER-HoxA9 marrow cells – cell-based, GFP/MAC1 double positive, flow cytometry, validation set, primary screen (AID 588685;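 active = differentiation response of at least 50%, scaled between solvent and reference control, from cells with both markers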;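 note: compound exposure lasts four days before antibody staining and flow analysis; 0% = DMSO wells and 100% = 5 µM fulvestrant positive control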). The following applies: stronger effect = higher value, normalized: vehicle 0, fulvestrant 100.

As usually defined, the inhibition is the drop in the measured response relative to a control, in per cent.

Chain of Beta-adrenergic receptor kinase 1 (Homo sapiens) (P25098 whole entry, looked up): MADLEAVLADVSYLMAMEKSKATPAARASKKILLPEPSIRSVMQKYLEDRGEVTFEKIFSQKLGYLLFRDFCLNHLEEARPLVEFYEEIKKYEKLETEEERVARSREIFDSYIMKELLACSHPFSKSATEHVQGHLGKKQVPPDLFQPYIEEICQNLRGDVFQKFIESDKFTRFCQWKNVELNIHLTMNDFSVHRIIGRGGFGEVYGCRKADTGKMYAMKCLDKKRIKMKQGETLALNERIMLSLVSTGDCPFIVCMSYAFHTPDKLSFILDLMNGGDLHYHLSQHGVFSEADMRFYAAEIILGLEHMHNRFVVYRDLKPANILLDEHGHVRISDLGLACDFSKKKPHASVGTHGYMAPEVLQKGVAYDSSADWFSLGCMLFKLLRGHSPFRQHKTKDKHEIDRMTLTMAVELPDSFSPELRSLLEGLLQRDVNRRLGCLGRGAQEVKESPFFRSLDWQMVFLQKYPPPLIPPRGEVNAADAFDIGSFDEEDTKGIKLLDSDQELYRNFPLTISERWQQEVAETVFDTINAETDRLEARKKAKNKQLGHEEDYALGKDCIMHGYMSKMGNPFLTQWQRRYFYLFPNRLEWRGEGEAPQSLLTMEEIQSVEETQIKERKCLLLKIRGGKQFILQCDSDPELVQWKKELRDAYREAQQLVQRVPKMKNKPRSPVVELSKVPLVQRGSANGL
Chain of ATP-binding cassette sub-family B member 6 (Homo sapiens) (Q9NP58 whole entry, looked up): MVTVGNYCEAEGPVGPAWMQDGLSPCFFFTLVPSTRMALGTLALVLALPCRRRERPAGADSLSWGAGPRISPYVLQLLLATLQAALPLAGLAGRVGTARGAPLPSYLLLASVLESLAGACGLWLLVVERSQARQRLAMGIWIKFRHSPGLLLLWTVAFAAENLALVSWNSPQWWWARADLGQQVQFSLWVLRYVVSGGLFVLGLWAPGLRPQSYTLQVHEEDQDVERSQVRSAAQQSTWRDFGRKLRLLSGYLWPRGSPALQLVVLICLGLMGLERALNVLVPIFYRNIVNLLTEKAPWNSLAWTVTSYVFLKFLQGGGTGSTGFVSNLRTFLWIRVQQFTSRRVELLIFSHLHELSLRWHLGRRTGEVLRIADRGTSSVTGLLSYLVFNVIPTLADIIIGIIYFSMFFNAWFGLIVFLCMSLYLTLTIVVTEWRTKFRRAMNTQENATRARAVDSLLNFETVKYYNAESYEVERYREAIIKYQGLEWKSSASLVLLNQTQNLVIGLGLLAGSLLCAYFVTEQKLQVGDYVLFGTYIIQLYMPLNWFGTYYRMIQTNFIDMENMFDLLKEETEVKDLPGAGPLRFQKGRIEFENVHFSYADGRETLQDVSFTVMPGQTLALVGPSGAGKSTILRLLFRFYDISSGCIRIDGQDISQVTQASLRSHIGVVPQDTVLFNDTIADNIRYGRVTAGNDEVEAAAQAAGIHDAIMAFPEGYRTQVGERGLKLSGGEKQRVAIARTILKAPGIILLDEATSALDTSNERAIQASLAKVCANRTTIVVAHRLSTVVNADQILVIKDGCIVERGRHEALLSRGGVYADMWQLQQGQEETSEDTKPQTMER
Chain of Integrin beta-1 (Homo sapiens) + Integrin alpha-4 (Homo sapiens) (P05556 whole entry, looked up): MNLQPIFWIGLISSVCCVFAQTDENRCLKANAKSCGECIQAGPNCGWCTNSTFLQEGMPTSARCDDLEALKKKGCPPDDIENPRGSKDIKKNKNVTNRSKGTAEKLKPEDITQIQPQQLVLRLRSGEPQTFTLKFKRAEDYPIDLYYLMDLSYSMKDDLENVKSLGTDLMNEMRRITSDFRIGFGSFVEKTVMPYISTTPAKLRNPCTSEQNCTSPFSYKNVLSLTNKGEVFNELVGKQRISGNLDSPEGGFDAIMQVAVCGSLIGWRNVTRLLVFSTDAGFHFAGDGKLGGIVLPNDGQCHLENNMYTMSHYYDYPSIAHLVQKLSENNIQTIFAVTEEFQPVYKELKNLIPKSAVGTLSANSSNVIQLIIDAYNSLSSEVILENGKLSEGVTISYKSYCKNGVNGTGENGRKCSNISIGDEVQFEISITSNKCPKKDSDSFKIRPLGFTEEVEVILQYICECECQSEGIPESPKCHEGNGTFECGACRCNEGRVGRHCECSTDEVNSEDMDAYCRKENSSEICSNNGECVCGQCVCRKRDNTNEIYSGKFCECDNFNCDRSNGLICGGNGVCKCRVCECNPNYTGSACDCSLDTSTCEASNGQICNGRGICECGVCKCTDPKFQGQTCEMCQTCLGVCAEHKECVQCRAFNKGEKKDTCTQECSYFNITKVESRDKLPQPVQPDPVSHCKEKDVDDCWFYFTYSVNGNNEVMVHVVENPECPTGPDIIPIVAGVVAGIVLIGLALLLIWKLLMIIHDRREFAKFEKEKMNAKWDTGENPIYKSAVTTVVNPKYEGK
Chain of Integrin beta-1 (Homo sapiens) + Integrin alpha-4 (Homo sapiens) (P13612 whole entry, looked up): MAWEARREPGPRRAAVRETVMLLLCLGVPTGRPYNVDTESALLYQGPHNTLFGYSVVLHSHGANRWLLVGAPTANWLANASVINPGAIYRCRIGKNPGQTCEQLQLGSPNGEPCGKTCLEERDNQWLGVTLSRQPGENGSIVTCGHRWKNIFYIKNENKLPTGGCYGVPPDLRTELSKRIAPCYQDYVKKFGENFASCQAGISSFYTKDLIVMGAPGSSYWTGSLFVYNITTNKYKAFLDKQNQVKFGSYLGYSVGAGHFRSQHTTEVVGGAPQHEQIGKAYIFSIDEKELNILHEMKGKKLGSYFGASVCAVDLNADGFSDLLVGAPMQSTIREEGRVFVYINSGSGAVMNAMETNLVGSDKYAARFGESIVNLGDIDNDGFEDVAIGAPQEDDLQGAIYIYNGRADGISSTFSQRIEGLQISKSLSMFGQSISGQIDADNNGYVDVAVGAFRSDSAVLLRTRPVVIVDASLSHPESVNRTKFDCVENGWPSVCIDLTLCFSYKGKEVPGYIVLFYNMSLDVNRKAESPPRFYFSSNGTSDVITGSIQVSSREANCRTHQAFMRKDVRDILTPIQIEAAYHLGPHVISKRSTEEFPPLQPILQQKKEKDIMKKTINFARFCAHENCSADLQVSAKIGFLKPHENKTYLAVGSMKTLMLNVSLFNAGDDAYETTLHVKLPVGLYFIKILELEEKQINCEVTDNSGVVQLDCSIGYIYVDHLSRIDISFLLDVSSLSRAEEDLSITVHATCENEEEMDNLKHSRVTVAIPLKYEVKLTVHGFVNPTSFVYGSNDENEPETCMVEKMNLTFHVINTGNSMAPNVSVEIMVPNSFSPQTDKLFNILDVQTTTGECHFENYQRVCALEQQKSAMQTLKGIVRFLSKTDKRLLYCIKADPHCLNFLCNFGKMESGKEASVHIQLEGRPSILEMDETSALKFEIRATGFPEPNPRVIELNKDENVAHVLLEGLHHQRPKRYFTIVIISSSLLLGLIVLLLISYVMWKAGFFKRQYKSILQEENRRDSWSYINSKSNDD

Regarding `NNC(=O)c1cc(O)c(O)c(O)c1`, in test [1], the percent of DMSO control GFP was 105% (inactive). The results for the GFP response vs DMSO in test [2] and in test [4] were 88.8% (inactive) and 96% (inactive), respectively. In test [3], the percent response of DMSO control is 114% (inactive). Moreover, in test [5], the GFP response, % of DMSO is 106% (inactive). In test [6], this compound came in with a double positive events of 59%. Further, the vesicle binding response in test [6] was 149% (inactive). For the same compound, the inhibition in test [7] was -1.49% (inactive); in test [11], 12% (inactive); in test [15] it was 5% (inactive). Moreover, the superoxide response (% of plate) in [8] is 93.7% (inactive). Moreover, the aptamer binding inhibition in test [9] was 4% (inactive). Also, the figures for the response in test [10] and in test [12] were -4.68% (inactive) and 1.02% (inactive), respectively. In [13], the binding (% of control) was 91.2% (inactive). Moreover, the efflux inhibition (fraction of control) in test [14] is -0.1 (inactive). Besides, the differentiation response in test [16] is -2.69% (inactive).
As for `CN(C)CC/C=C1\c2ccccc2COc2ccccc21`, the percent of DMSO control GFP in [1] was 96% (inactive). Moreover, the values for the GFP response vs DMSO in test [2] and in test [4] were 96.6% (inactive) and 104% (inactive), respectively. For the same compound, the percent response of DMSO control in [3] was 90.5% (inactive). In addition, the GFP response, % of DMSO in test [5] was 109% (inactive). This compound also displayed a double positive events in test [6] of 68.1%. Moreover, the vesicle binding response in test [6] is 176% (inactive). In addition, the inhibition in [7] was 20.2% (inactive); in test [11] it was -7.94% (inactive); in test [15], 6% (inactive). The superoxide response (% of plate) in test [8] is 93.9% (inactive). The aptamer binding inhibition in test [9] was -3% (inactive). The figures for the response in test [10] and in test [12] were 0.32% (inactive) and 3.08% (inactive), respectively. The binding (% of control) in test [13] is 79% (active). Moreover, in test [14], the efflux inhibition (fraction of control) is -0.04 (inactive). Moreover, in [16], the differentiation response is -6.96% (inactive).
As to `COc1cc2c(cc1OC)C(=S)NC(C)(C)C2`, the percent of DMSO control GFP in [1] is 102% (inactive). In addition, the GFP response vs DMSO in test [2] is 106% (inactive); in [4], 95.3% (inactive). For the same compound, in test [3], the percent response of DMSO control was 100% (inactive). In addition, the GFP response, % of DMSO in test [5] was 102% (inactive). Moreover, in test [6], the double positive events is 60.1%. In addition, the vesicle binding response in [6] was 1280% (inactive). Also, the figures for the inhibition in test [7], in test [11] and in test [15] were -11.9% (inactive), 22% (inactive) and -13% (inactive), respectively. Also, the superoxide response (% of plate) in [8] was 110% (inactive). The aptamer binding inhibition in test [9] is 0% (inactive). The response is 0.62% (inactive) in test [10] and -4.8% (inactive) in test [12]. Besides, in test [13], the binding (% of control) is 101% (inactive). In addition, the efflux inhibition (fraction of control) in [14] is 0.08 (inactive). Besides, the differentiation response in [16] is 6.11% (inactive).
Take `Oc1ccccc1OCCOc1ccccc1OCCOc1ccccc1O`: in test [1], the percent of DMSO control GFP was 100% (inactive). The GFP response vs DMSO was 108% (inactive) in test [2] and 117% (inactive) in test [4]. For the same compound, the percent response of DMSO control in [3] is 105% (inactive). The GFP response, % of DMSO in test [5] was 110% (inactive). The double positive events in test [6] was 62.1%. In addition, the vesicle binding response in test [6] is 245% (inactive). For the same compound, the inhibition in test [7] is 15.9% (inactive); in [11], 1.79% (inactive); in test [15] it was 6% (inactive). In addition, the superoxide response (% of plate) in test [8] is 97.2% (inactive). The aptamer binding inhibition in [9] is -2% (inactive). The response was -15.9% (inactive) in [10] and -8.12% (inactive) in test [12]. In test [13], the binding (% of control) was 112% (inactive). The efflux inhibition (fraction of control) in test [14] is -0.04 (inactive). In test [16], the differentiation response was -6.96% (inactive).
